Cruzain Triton – inhibitors of Trypanosoma cruzi cruzain with detergent; Potency, µM, actives largely listed as inhibitors; AID 1478; 0.43% of 200,000 active; P25779; purified cruzain, Z-FR-AMC fluorescence, 0.01% Triton; note: nearly all actives have a fitted effect of over 40% in size
Target sequence (P25779 123-467 limits assumed): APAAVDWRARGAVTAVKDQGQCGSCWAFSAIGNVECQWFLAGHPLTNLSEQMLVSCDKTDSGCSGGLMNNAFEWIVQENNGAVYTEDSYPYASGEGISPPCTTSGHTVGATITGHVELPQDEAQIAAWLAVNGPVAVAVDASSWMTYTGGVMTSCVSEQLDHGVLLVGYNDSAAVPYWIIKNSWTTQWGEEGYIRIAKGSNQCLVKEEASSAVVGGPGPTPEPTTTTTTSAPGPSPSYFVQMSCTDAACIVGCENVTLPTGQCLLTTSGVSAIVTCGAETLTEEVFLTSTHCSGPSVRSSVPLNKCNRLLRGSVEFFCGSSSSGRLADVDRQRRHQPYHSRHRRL
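Compounds were screened in titration against cruzain (1.5 nM) with 0.01% Triton X-100 to counter colloidal aggregation. Activity was the AMC fluorescence increase over 60 s after adding 2 uM Z-FR-AMC at pH 5.5.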
Cruzain inh noDet – cruzain (T. cruzi) inhibition without detergent. Potency, µM, most hits filed as inhibitors. purified cruzain, Z-FR-AMC fluorescence, no detergent. 2.3% of 200,000 active. P25779. AID 1476; note: nearly all actives have a fitted effect of over 40% in size
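Purified cruzain at 1.5 nM, pre-incubated 15 min with compound at room temperature in 100 mM sodium acetate pH 5.5, 5 mM DTT, 0.00005% Triton X-100. Reaction started with 2 uM Z-FR-AMC; AMC fluorescence increase over 60 s gives rate.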
Hits are given with their value; i = inactive; ? = inconclusive. In the library only some 2.5% were active in any assay of this set; here they are far more common. Calls come from the whole dose curve; as a rule, active = well fitted curve in the direction sought with a large enough effect; inconclusive = small, poorly fitted or top-dose-only effect, or another doubt; inactive = no such curve, though single readings can be large; an effect the other way counts as inactive or inconclusive.

SMILES | Cruzain Triton | Cruzain inh noDet
COc1ccc(-n2c(=O)c3c4c(sc3n3c(SC(C)C)nnc23)COC(C(C)C)C4)cc1 (centres undefined) | i | i
CCCN(CCC)S(=O)(=O)c1ccc(C(=O)NNc2nc(-c3ccccc3)c3cc(Br)ccc3n2)cc1 | i | 10µM
Cc1ccc(NC(=O)COC(=O)c2ccc3c(c2)C(=O)N(CCc2ccccc2)C3=O)c(C)c1 | i | 25µM
CSCC[C@H](NC(=O)COc1ccc(Cl)cc1)c1nc2ccccc2[nH]1 | 7.1µM | 13µM
CN1CCN(c2ccnc(-c3ccc(N(C)C)cc3)n2)CC1 | i | i
CCc1ccc(NC(=O)C(C)OC(=O)c2ccc(NS(=O)(=O)c3ccc(C)c([N+](=O)[O-])c3)cc2)cc1 (centres undefined) | i | 16µM
O=C(Cc1sc(-c2ccccc2Cl)nc1-c1ccccc1)Nc1ccc(F)cc1 | i | 15.8µM
Cc1cccc(NC(=O)C2CCCN2S(=O)(=O)c2ccc3nc(-c4ccccc4)[nH]c3c2)c1 (centres undefined) | i | i
Cc1sc(NC(=O)/C=C/C(=O)O)c(C(N)=O)c1-c1ccc(C(C)(C)C)cc1 | i | i
COc1ccc(N2C(=O)CS(=O)(=O)C23C(=O)N(Cc2cccc(F)c2)c2ccccc23)cc1OC (centres undefined) | i | i
COc1ccc(C)cc1NC(=O)CCn1nc(C)cc1C | i | i
COc1ccc(NS(=O)(=O)c2cc(NC(=O)/C=C/c3cc(OC)ccc3OC)ccc2N2CCCCC2)cc1 | i | 6.3µM
COc1ncc2nc(-c3ccc(Cl)cc3)c(=O)n(Cc3cccs3)c2n1 | i | i
COc1ccccc1CNc1ccnc(-c2ccoc2)n1 | i | i
O=C(Nc1cc(Cl)ccc1Cl)c1ccc(-c2ccccc2)cc1 | i | i
Cc1c(C)n(C)c2ccc(C(=O)NCCc3ccc(Cl)cc3)cc12 | i | ?
CCOC(=O)C1(C)C=C(Nc2cccc(C(=O)O)c2)C(=O)N1c1cccc(C(=O)O)c1 (centres undefined) | i | i
Cc1cc(NC(=O)CSc2nc3ccccc3c(=O)n2C2CCCC2)no1 | i | i
CC1Cc2ccccc2N1C(=O)CSc1ccccc1 (centres undefined) | i | i
Cc1cccc(OCc2nnc(NC(=O)c3cccs3)s2)c1 | i | 12.6µM
COc1ccc(-c2n[nH]c(=S)n2/N=C/C=C\c2ccccc2OC)cc1 | i | i
COC1=C(OC)C(=O)C(C/C=C(\C)CC/C=C(\C)CC/C=C(\C)CC/C=C(\C)CC/C=C(\C)CC/C=C(\C)CC/C=C(\C)CC/C=C(\C)CC/C=C(\C)CCC=C(C)C)=C(C)C1=O | i | i
O=C(Nc1cccc(Cl)c1)c1c(NC(=O)C(F)(F)F)sc2c1CCCC2 | 25µM | ?
COc1cc(Sc2ccc(C)cc2)c(OC)cc1N | i | 16µM
COc1cc(NC(=O)COc2cccc(OC)c2)cc(OC)c1 | i | i
SMILES | Cruzain Triton | Cruzain inh noDet
CCCCOc1ccc(/C=C/C(=O)Nc2ccc([N+](=O)[O-])cc2C)cc1 | i | 25.1µM
CCOc1ccc(CC(=O)Nc2c(C(=O)Nc3ccc(OC)cc3OC)oc3ccccc23)cc1 | i | i
COc1cc(NC(=O)c2nnn(CC(=O)Nc3cc(C)ccc3C)c2N)cc(OC)c1 | i | i
CCOC(=O)c1c(NC(=O)c2cc(-c3ccccc3)on2)sc2c1CCCC2 | i | i
Cc1cc(Cl)ccc1OCC(=O)N[C@@H](Cc1ccccc1)c1nc2ccccc2[nH]1 | i | i
O=C(N/N=C/c1cn(-c2cccs2)nc1-c1ccccc1)c1ccccc1Br | i | ?
CC1CCN(S(=O)(=O)c2ccc3c(ccn3CCC(=O)NCc3ccccc3F)c2)CC1 | i | i
O=C(Nc1cc(Sc2ccccn2)cc([N+](=O)[O-])c1)c1cccc(Cl)c1 | i | ?
NC(=S)N/N=C\c1c2ccccc2cc2ccccc12 | 0.89µM | 1µM
COc1ccc(Cn2c(O)c(C=Nc3ccc(O)cc3)c3ccccc3c2=O)cc1 | i | 25.1µM
O=c1[nH]c(SCc2ccc(F)cc2)nc2c1cnn2-c1ccc(F)cc1 | i | 16µM
CCN(Cc1ccccc1)S(=O)(=O)c1ccc(F)c(C(=O)Nc2cc(C(F)(F)F)ccc2Cl)c1 | i | ?
COc1ccc(CNC(=O)c2ccc3c(c2)NC(=O)C(CS(=O)(=O)Cc2ccccc2Cl)N3)cc1 (centres undefined) | i | i
Cc1cc(=O)oc2cc(NC(=O)c3cc4ccccc4o3)ccc12 | i | 10µM
Nc1c(S(=O)(=O)c2ccccc2)c2nc3ccccc3nc2n1/N=C/c1cccc(O)c1 | i | i
CSCCC(NC(=O)c1ccc([N+](=O)[O-])cc1Cl)C(=O)OCC(=O)C12CC3CC(CC(C3)C1)C2 (centres undefined) | 28µM | 25µM
Cc1cccc(NC(=O)Cn2nc(-c3ccccc3)c3cnc4ccccc4c32)c1 | i | i
CCc1ccccc1NC(=O)c1nnn(Cc2ccc(Cl)cc2)c1N | i | i
CCOC(=O)c1c(NC(=O)c2cc(-c3ccc(Cl)s3)nc3ccccc23)sc(C(N)=O)c1C | i | i
Cc1ccccc1C(=O)Nc1cccc(OCc2cc(=O)n3cccc(C)c3n2)c1 | i | i
COCCCNC(=O)c1c(NC(=O)Cc2coc3c(C)c(C)ccc23)sc2c1CCCC2 | i | i
c1c2c(cc3sc(N4CCOCC4)nc13)OCO2 | i | i
Cc1csc(NC(=O)CSc2nnc(C)s2)n1 | i | i
COc1ccc(-n2c(Cc3cccn3C)nnc2SCC(=O)Nc2ccc(C)cc2)cc1 | i | i
COC(=O)c1sc(-c2ccccc2)cc1NC(=O)Nc1ccc(Cl)cc1 | i | ?
SMILES | Cruzain Triton | Cruzain inh noDet
CC(C)[C@H](NC(=O)OC(C)(C)C)c1nnc(S(=O)(=O)Cc2c(F)cccc2Cl)o1 | 3.5µM | 5µM
O=S(=O)(c1ccccc1)c1nc(-c2ccco2)oc1NCc1ccco1 | i | i
Cc1c(C(=O)N/N=C/c2ccccc2)[nH]c2ccc(Cl)cc12 | i | i
O=C(NCCc1csc(-c2cccnc2)n1)c1ccc(F)c(F)c1 | i | i
Cc1cccc(N(C)C(=O)C2CCC(CNS(=O)(=O)c3cccc4nsnc34)CC2)c1 (centres undefined) | i | i
CCOC(=O)C1=C(c2ccccc2)N=c2s/c(=C\c3cccc(O)c3)c(=O)n2C1c1cccs1 (centres undefined) | i | i
CCOC(=O)C(Sc1ncnc2c1sc1nc(N3CCOCC3)c3c(c12)CCCC3)c1ccccc1 (centres undefined) | i | 3.2µM
Cc1ccc(C)n1-c1nnc(N2CCCC(C(=O)NCc3ccc(Cl)cc3)C2)s1 (centres undefined) | i | i
O=C(O)c1cc(O)c2c(c1)[C@H]([C@H]1c3cc(C(=O)O)cc(O)c3C(=O)c3c(O[C@@H]4OC(CO)C(O)C(O)C4O)cccc31)c1cccc(O[C@@H]3OC(CO)C(O)C(O)C3O)c1C2=O (some centres undefined) | 16µM | ?
Cc1ccc(N2C(=O)c3cccc4c(Oc5ccccc5[N+](=O)[O-])ccc(c34)C2=O)c(C)c1 | i | 25µM
Cc1ccc(NC(=O)N2CC3CCCN3c3ccccc32)cc1Cl (centres undefined) | i | 32µM
O=[N+]([O-])c1ccc(N2CCN(S(=O)(=O)c3ccccc3[N+](=O)[O-])CC2)cc1N1CCc2ccccc2C1 | i | 6.31µM
Cc1cc(C)cc(OCC(=O)NCC(c2ccc(Cl)cc2)N2CCCCC2)c1 (centres undefined) | i | i
COc1ccc(C(=O)c2sc(Nc3ccccc3)c(C(=O)Nc3ccc(OC)c(OC)c3)c2N)cc1 | i | i
COc1ccccc1/C=C/C=N/n1c(-c2ccc(C)cc2)n[nH]c1=S | i | 10µM
Nc1ccc(N(c2ccccc2)c2ccc(N)cc2)cc1 | i | 32µM
COc1ccc(-c2c/c(=N\c3nc(-c4ccccc4)c(C)s3)c3ccccc3o2)cc1O | i | 10µM
